# Sampled rows, rich in hits. Any-hit rate of the full collection: about 1.8%.
# Measles CPE = protection of cells from measles virus; Measles virus-infected cells, CPE protection, absorbance; protection (pct of control), % at 4 µM; 1.5% of 140,000 active; AID 841; in the data active = protection mostly above about 24%, no sharp cut-off; inactive = mostly below about 26%
# SDO1 yeast rescue = compounds rescuing growth of sdo1-depleted yeast, bone marrow failure model | S. cerevisiae sdo1-depleted JHY4D growth rescue, OD600 30 h; active compounds read high; pdr5 snq2 efflux-pump mutant strain | z-score at 10 µM | 0.21% of 140,000 active | AID 817;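 active = z-score above 3 at both the 24 hr and the 30 hr optical density reads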;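 note: z-score against mean and SD of all compound wells on the same plate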
# Phagocyt inh = macrophage phagocytosis inhibition; J774A.1 macrophage IgG-bead phagocytosis, imaging; inhibition, % at 5 µM; 0.07% of 110,000 active; AID 1029;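 active = inhibition above the mean of the plate negative controls plus 5 SD, cut at about 13% in these data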;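 note: phagocytic index as fraction of beads internalized from green versus red external bead signal; plate controls were DMSO negative control for no effect and cytochalasin-D positive control for full effect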
# SDO1 rescue DR = SDO1-depleted yeast growth rescue confirmation; S. cerevisiae JHY4D (SDO1-depleted) growth rescue, OD600, 30 h; active compounds read high; efflux-deficient strain, SNQ2 and PDR5 mutated; AID 949; 44% of 440 active; OD recovery (test concentration not listed); shares compounds with SDO1 yeast rescue;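 active = yeast growth recovered at 30 hours, either rising with dose fitted slope above 0.001 or with average optical density gain above 0.07, some results past the limit were not filed as active; inactive = growth falling with dose or no effect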;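 note: gain in OD600 from 0 h to 30 h averaged across all seven doses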
# * marks the source's active call; other numbers are inactive results; / = no result given.
SMILES,Measles CPE,SDO1 yeast rescue,Phagocyt inh,others
CN(C)CCNC(=O)c1coc(=O)c(Br)c1,3,13*,1,SDO1 rescue DR=0.053
CCc1cc(-c2n[nH]c(=S)n2N)n(C)n1,21,1.3,/,
Cc1ccc(S(=O)(=O)N(C)C)cc1NC(=S)NC(=O)C12CC3CC(CC(C3)C1)C2,19,-0.32,-12,
COC(=O)CCC(=O)COc1ccc(OC)cc1C#N,15,0.26,-1,
CC(C(=O)Nc1cccnc1)N1C(=O)c2ccccc2C1=O (configuration not stated),26,4.1*,1,SDO1 rescue DR=0.088*
Cc1cc(C)cc(NC(=S)N2CCC(c3nc4ccccc4s3)CC2)c1,7,-0.69,/,
CC(C)Oc1ccccc1/C=N/Nc1ccccc1[N+](=O)[O-],0,-0.79,-10,
O=C(CSc1nnc(SCC(=O)c2ccco2)s1)c1ccco1,20,2.5,/,SDO1 rescue DR=0.062
C=CCSc1nnc(CCCCCN2C(=O)c3cccc4cccc(c34)C2=O)o1,5,-0.63,-9,
O=C(Nc1cccc(Cl)c1)OCc1cn(-c2ccc(Cl)cc2)nn1,2,1,/,
COc1ccc(NC(=O)COC(=O)/C=C/C(=O)OCC(=O)Nc2ccc(OC)c(Cl)c2)cc1Cl,13,1.4,/,SDO1 rescue DR=0.044
CN1CCN(CC#CCn2c3ccccc3c3ccccc32)CC1,1,-1.1,-2,
Cn1cccc1/C=C1\SC(=S)N(NC(=O)c2cccc(Cl)c2)C1=O,5,-1.2,-11,
Cc1cc(C)c(NC(=O)COC(=O)CCc2ccc(S(=O)(=O)N3CCCCC3)cc2)c(C)c1,5,0.69,-8,
CN(C)c1ccc(N/C=C/C(=O)c2ccccc2)cc1,8,0.96,1,
O=C(O)CCCn1nc(C(F)(F)F)c2c1CCCCC2,4,3.4*,0,SDO1 rescue DR=0.061*
CC1CCCN(c2ccc(C(=O)NCc3ccco3)cc2[N+](=O)[O-])C1 (configuration not stated),3,-1.5,2,
COC(=O)c1c(NC(=O)Cc2cccs2)sc2c1CCCC2,27,7.5*,-1,SDO1 rescue DR=0.048
Cc1ccccc1N(CC(N)=O)S(C)(=O)=O,5,2.6,0,
Cc1ccc(Cn2c(CN3CC(C)OC(C)C3)nc3c2c(=O)n(C)c(=O)n3C)cc1 (configuration not stated),30,8.8*,-1,SDO1 rescue DR=0.057*
O=C(Cn1nc(C(F)(F)F)c2c1CCC2)NC1CCCCC1,17,-0.45,0,
CCCc1oc(C(=O)O)cc1CN1CCCC1,2,0.21,-1,
CCCCOc1ccc(C(=O)N/N=C/c2cn[nH]c2-c2ccc(OC)c(OC)c2)cc1,36,-0.32,/,
Cc1cc(C)cc(NC(=O)CSc2nc(N)c(NC(=O)c3cccs3)c(=O)[nH]2)c1,18,-1.1,/,
COC(=O)c1ccc(CNC(=O)CSc2nc3sc(C)c(C)c3c(=O)n2C)o1,33,-0.26,-3,
SMILES,Measles CPE,SDO1 yeast rescue,Phagocyt inh,others
CCc1cccc2c(SCC(=O)NCC3CCCO3)nc(-c3ccc(F)cc3)nc12 (configuration not stated),0,0.88,0,SDO1 rescue DR=0.042
Cc1ccc(N(C)C(=O)N2CCN(S(=O)(=O)c3c(C)cc(C)cc3C)CC2)cc1,21,2.8,0,
Cc1c(Br)c([N+](=O)[O-])nn1CC(=O)Nc1ccc(Cc2ccncc2)cc1,5,0.41,-1,
O=C(OCc1ccccc1)c1cn(-c2ccccc2)nc1-c1ccncc1,4,-1.9,-2,
Cc1ccc(N(Cc2ccc(C(=O)NCCSc3ccccn3)cc2)S(C)(=O)=O)cc1C,11,7.2*,-4,SDO1 rescue DR=0.1*
COc1ccc(-c2noc(CCCC(=O)NCc3ccco3)n2)cc1OC,11,0.48,0,
COC(=O)c1ccc(CSc2nnc(-c3ccc4c(c3)OCO4)n2-c2ccccc2)o1,21,-0.33,5,
CC(NC(=O)c1sc2ccccc2c1Cl)C1CCCO1 (configuration not stated),21,4*,-8,SDO1 rescue DR=0.079
COc1ccc(CNc2nc3c(c(=O)n(Cc4ccc(Br)cc4)c(=O)n3C)n2C)cc1,15,-0.01,2,SDO1 rescue DR=0.069
O=C(O)CCCC(=O)Nc1cccc(C(F)(F)F)c1,22,0.89,-2,
CCn1cc(Br)c(C(=O)NC(=S)Nc2ccc(C(=O)OC)cc2)n1,4,0.85,0,
Cc1ccc(SCCC(=O)Nc2ccccc2C(=O)N2CCOCC2)cc1,14,4.1*,1,SDO1 rescue DR=0.05
COc1ccc(CC(=O)NNC(=O)CSc2nnc(Cc3ccc(OC)cc3)n2-c2ccccc2)cc1,17,0.67,-1,
COc1ccc(C)cc1NC(=O)C(NCC1CCCO1)c1ccccc1 (configuration not stated),21,-0.16,-1,
CC(NS(=O)(=O)c1ccccc1)C(N)=O (configuration not stated),0,0.59,4,
NC(=O)CCn1nc(-c2ccc(Cl)cc2)c2ccccc2c1=O,8,4.3*,-1,SDO1 rescue DR=0.077*
Cc1nc(Nc2ccc(S(N)(=O)=O)cc2)oc1C,10,6.5*,-1,SDO1 rescue DR=0.05
O=C(CSc1ncn[nH]1)Nc1nc(-c2ccccc2)ns1,5,1.4,-2,SDO1 rescue DR=0.06
CC12CCC(C(=O)Nc3nccs3)(OC1=O)C2(C)C (configuration not stated),3,3*,/,SDO1 rescue DR=0.091*
N#Cc1cnn2cc(-c3ncc(C(F)(F)F)cc3Cl)cnc12,4,7.3*,0,SDO1 rescue DR=0.078*
COc1ccc(S(=O)(=O)N2CC(O)CC2C(=O)OCc2nc3sc(C)c(C)c3c(=O)[nH]2)cc1 (configuration not stated),8,-0.22,-1,
CCOc1ccc(OCc2ccc(C(=O)NCC3CCCO3)o2)cc1 (configuration not stated),3,0.5,-1,
O=C(CSc1nc(Nc2ccccc2)nc(N2CCOCC2)n1)N1CCCC1,3,4*,-4,SDO1 rescue DR=0.1
CCN(CC)C(=O)c1sc(NC(=O)C(Sc2ccccc2)c2ccccc2)c(C(=O)OC(C)C)c1C (configuration not stated),14,1.2,0,
O=C1CCCCCN1C(=O)c1cccc(C(=O)N2CCCCCC2=O)c1,5,-0.16,-3,
SMILES,Measles CPE,SDO1 yeast rescue,Phagocyt inh,others
CN1CCN(Cc2nc3c(c(=O)n(C)c(=O)n3C)n2CCCc2ccccc2)CC1,12,11*,/,SDO1 rescue DR=0.13*
COc1cc(C2CC(=O)c3c([nH]c(C(=O)OCCOC(C)C)c3C)C2)cc(OC)c1OC (configuration not stated),15,0.46,-1,
COc1cccc(NC(=S)N2CCN(Cc3ccccc3)CC2)c1,8,0.21,-10,
O=C(CN1CCCCC1)Nc1cccc(Br)c1,6,1.1,0,
Cc1nc(CS(=O)(=O)c2ccccc2)cc(N2CCOCC2)n1,16,12*,0,SDO1 rescue DR=0.069*
CCOC(=O)/C=C/C(=O)Nc1ccccc1C(=O)NC1CCCCC1,2,0.06,-6,
O=C(CCN1C(=O)c2ccccc2C1=O)Nc1ccc2c(c1)OCCO2,7,1.7,1,SDO1 rescue DR=0.076*
COc1ccc(CC(=O)Nn2c(-c3ccccc3)nc3ccccc3c2=O)cc1,5,-0.3,/,
FC(F)(F)c1cccc(NC(=S)NCC(c2cccnc2)N2CCOCC2)c1 (configuration not stated),11,0.67,-7,
CCOc1ccccc1/C=N/Nc1ccccc1[N+](=O)[O-],1,1.2,1,SDO1 rescue DR=0.052
COc1cccc(C2=NOC(C(=O)Nc3cccnc3)C2)c1 (configuration not stated),5,-0.11,-2,
Cc1c(Cl)c([N+](=O)[O-])nn1CC(=O)NCc1cccs1,7,1.9,-9,
